# From paper PMC7862700, “An all-to-all approach to the identification of sequence-specific readers for epigenetic DNA modifications on cytosine”
# Columns and labels:
# Assay in all cases: DAPPL (digital affinity profiling via proximity ligation, sequencing); 10 mM Tris-HCl pH 7.5, 50 mM NaCl, 1 mM DTT, 4% glycerol, room temperature, 30 min; GST-TFs on glutathione beads, 16-mer random dsDNA library, 0.1% formaldehyde crosslink after washing; high values mean tight binding
# Conditions in all cases: protein: recombinant; tags: N-terminal GST; dsDNA, one strand shown
# ETV1 = ETV1 (Homo sapiens, UniProt P50549 1-477)
# How it was run: (§1)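 Sequencing on an Illumina NextSeq500 followed washing, crosslinking with 0.1% formaldehyde, proximity ligation (BsaI/T4 ligase, 1 h, 37 °C) and PCR amplification of pools that had been incubated for 30 min at room temperature with 200 nmole of a random double-stranded 16-mer DNA library in Tris/NaCl/DTT/glycerol buffer. Each pool held DNA-barcoded human transcription factors, expressed in yeast as GST fusions and captured on glutathione beads, plus a tag-only sample. Binding signal is a hexamer's read frequency for a factor divided by its frequency in the tag-only sample.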
# ERF = biological target: T1, ERF (Homo sapiens, UniProt P50548 1-548)
# T1 sequence: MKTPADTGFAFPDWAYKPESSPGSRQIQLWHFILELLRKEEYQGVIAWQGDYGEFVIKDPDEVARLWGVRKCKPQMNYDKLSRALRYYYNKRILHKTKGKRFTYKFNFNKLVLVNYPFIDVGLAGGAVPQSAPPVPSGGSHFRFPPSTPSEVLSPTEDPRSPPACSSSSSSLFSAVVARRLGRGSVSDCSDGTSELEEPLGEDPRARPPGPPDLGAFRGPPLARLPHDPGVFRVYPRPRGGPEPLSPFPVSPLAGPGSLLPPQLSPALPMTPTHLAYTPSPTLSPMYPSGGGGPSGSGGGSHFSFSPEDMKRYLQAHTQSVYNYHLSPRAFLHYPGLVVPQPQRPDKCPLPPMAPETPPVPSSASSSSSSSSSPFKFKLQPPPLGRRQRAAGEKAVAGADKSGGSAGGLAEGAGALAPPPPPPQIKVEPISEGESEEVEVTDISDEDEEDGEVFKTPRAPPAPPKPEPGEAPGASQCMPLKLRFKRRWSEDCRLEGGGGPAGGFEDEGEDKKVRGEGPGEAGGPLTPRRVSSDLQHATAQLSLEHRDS
# How it was run: as §1
# ETV3L = biological target: T2, ETV3L (Homo sapiens, UniProt Q6ZN32 1-361)
# T2 sequence: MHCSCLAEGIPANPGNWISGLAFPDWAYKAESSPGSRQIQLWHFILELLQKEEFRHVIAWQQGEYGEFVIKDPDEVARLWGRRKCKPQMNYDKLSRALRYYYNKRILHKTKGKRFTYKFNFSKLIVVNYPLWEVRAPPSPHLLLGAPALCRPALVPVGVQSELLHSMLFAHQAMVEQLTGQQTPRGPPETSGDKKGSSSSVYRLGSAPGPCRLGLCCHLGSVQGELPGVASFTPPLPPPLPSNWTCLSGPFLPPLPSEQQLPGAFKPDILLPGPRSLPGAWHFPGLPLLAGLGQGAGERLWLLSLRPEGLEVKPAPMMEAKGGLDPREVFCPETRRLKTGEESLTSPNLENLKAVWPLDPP
# How it was run: as §1
# ETS2 = biological target: T3, ETS2 (Homo sapiens, UniProt P15036 1-469)
# T3 sequence: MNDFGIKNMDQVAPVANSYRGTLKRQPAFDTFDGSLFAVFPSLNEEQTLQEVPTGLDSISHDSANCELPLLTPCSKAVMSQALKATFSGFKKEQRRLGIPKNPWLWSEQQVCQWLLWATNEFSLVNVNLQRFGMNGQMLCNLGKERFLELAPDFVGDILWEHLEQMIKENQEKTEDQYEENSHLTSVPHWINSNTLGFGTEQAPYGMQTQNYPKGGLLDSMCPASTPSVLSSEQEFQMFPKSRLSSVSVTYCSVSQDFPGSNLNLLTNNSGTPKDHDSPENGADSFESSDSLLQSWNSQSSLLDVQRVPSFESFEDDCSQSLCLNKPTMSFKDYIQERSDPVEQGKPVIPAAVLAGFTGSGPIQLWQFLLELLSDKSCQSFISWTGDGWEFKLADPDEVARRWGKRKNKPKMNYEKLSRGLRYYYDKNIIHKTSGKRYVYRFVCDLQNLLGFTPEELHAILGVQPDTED
# How it was run: as §1
# SPDEF = biological target: T4, SPDEF (Homo sapiens, UniProt O95238 1-335)
# T4 sequence: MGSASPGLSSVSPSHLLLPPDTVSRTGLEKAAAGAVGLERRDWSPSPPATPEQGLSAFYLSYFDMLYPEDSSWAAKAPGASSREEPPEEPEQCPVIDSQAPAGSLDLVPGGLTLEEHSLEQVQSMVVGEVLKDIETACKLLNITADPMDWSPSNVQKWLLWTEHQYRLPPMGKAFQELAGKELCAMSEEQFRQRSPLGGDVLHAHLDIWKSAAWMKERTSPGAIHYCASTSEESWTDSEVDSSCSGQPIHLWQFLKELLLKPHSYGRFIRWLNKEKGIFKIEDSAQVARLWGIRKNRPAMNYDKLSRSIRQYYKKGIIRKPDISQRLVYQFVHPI
# How it was run: as §1
# ETV7 = biological target: T5, ETV7 (Homo sapiens, UniProt Q9Y603 1-341)
# T5 sequence: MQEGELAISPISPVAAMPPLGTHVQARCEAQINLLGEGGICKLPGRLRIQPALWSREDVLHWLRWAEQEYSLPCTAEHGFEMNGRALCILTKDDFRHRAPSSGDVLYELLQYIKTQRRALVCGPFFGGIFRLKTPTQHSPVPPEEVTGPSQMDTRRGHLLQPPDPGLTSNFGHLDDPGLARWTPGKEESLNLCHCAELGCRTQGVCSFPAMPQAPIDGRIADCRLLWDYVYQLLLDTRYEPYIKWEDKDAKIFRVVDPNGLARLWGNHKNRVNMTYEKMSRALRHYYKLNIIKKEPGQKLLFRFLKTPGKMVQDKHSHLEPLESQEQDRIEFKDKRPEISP
# How it was run: as §1
# ELF5 = biological target: T6, ELF5 (Homo sapiens, UniProt Q9UKW6-2 1-255)
# T6 sequence: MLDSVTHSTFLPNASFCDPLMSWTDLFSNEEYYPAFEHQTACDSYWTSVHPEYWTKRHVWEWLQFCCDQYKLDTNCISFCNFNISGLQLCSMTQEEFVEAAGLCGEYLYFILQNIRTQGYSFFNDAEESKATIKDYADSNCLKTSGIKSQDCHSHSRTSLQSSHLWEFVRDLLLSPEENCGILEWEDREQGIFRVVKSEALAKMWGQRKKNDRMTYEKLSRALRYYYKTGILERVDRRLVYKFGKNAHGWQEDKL
# How it was run: as §1
# ETV3 = biological target: T7, ETV3 (Homo sapiens, UniProt P41162-2 1-143)
# T7 sequence: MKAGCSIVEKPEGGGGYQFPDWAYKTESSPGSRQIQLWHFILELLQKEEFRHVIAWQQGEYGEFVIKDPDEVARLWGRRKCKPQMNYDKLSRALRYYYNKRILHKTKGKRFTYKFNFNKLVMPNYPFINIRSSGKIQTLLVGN
# How it was run: as §1
# ETV6 = ETV6 (Homo sapiens, UniProt P41212 1-452)
# How it was run: as §1
# ETV6, sequence (P41212 whole entry): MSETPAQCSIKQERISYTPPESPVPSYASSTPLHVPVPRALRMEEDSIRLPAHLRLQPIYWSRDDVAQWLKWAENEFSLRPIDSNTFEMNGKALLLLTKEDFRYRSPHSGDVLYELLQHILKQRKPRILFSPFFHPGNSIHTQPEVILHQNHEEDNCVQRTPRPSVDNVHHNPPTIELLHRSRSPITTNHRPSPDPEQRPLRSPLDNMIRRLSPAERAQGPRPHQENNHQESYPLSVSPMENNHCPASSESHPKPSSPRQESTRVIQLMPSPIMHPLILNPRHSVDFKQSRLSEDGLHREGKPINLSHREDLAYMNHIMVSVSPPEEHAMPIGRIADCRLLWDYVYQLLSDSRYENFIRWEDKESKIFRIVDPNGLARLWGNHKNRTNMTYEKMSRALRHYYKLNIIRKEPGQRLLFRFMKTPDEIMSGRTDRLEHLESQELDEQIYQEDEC
# ETV1, sequence (P50549 whole entry, the tested form may be a part): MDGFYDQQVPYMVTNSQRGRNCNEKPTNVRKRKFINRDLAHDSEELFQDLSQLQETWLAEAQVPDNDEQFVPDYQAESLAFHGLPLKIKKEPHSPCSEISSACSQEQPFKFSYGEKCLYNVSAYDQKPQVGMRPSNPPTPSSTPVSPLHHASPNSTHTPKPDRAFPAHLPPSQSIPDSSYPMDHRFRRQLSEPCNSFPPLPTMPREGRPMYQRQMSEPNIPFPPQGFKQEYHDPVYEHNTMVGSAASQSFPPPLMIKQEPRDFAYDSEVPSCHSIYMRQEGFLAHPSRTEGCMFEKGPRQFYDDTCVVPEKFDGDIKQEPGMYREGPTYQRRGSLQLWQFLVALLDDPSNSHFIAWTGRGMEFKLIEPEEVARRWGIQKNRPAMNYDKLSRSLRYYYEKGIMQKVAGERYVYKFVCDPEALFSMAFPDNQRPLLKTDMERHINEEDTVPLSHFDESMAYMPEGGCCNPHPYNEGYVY
sequence,measurement,setting,value
CTTCCG,binding signal,ETV1,"7.97 fold enrichment (6-mer frequency, TF over GST control)"
same,binding signal,ERF,"6.13 fold enrichment (6-mer frequency, TF over GST control)"
same,binding signal,ETV3L,"7.08 fold enrichment (6-mer frequency, TF over GST control)"
same,binding signal,ETS2,"8.04 fold enrichment (6-mer frequency, TF over GST control)"
same,binding signal,SPDEF,"7.63 fold enrichment (6-mer frequency, TF over GST control)"
same,binding signal,ETV7,"7.48 fold enrichment (6-mer frequency, TF over GST control)"
same,binding signal,ELF5,"11.4 fold enrichment (6-mer frequency, TF over GST control)"
same,binding signal,ETV3,"8.47 fold enrichment (6-mer frequency, TF over GST control)"
same,binding signal,ETV6,"9.62 fold enrichment (6-mer frequency, TF over GST control)"
